Structures are written as SMILES. Results filed as inconclusive are left out. The source made the active and inactive calls. Calls come from the whole dose curve; as a rule, active = well fitted inhibition curve with a large enough effect; inconclusive = small, poorly fitted or top-dose-only effect; inactive = flat fitted curve, though single readings scatter.

Test in all cases: qHTS profiling for inhibitors of Plasmodium falciparum proliferation (AID 504749); note: nearly all actives have a fitted effect of over 60% in size
Common to all, as to settings: P. falciparum in erythrocytes, SYBR Green DNA, 72 h; series mostly up to 28.7 µM

One assay concerns CP266. Put shortly:
(§1)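 Three-day growth assay of blood-stage parasites in erythrocytes (0.3% parasitemia, 2.5% hematocrit) at 37 C, 5% CO2, quantified by SYBR Green DNA staining after overnight detergent lysis.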

The subject of another assay is CP268. A digest of the protocol:
as §1

The next assay deals with CP269. A digest of the protocol:
as §1

In a further assay the test system is CP286. Put shortly: as §1
The test system of a further assay is CP291. Put shortly: as §1
For the next assay, the system named is CP297. Put shortly:
as §1

Another assay has as its system CP305. Put shortly: as §1
For another assay, the system named is CP315. Put shortly:
as §1

Another assay deals with CP325. Put shortly: as §1
A further assay relates to CP329. Put shortly:
as §1

Another assay deals with CP335. A digest of the protocol: as §1
Another assay concerns DFO2036. Put shortly: as §1
For a further assay, the system named is DIV14. Put shortly:
as §1

The test system of the next assay is DIV17. A digest of the protocol: as §1
A further assay relates to DIV30. Put shortly:
as §1

A further assay deals with Dd2. Put shortly: as §1
A further assay concerns ECU. A digest of the protocol:
as §1

In a further assay the test system is FAB9. A digest of the protocol: as §1
For the next assay, the system named is GB4. Put shortly: as §1
A further assay has as its system HB3. Put shortly:
as §1
Potency is the fitted concentration of half-maximal effect.

As for `CC(=O)[C@H]1CC[C@H]2[C@@H]3CC[C@H]4C[C@](C)(O)CC[C@]4(C)[C@H]3CC[C@]12C`, the Potency entry with CP266, in the assay with CP268, in the assay on CP269, in the assay on CP286, with CP291 and in the assay on CP297 was “inactive” each time. Also, the Potency result in the assay with CP305, in the assay with CP315, in the assay on CP325, in the assay on CP329, with CP335 and in the assay on DFO2036 was “inactive” each time. Moreover, the Potency result with DIV14, with DIV17, with DIV30, with Dd2, in the assay on ECU and in the assay on FAB9 was “inactive” each time. Moreover, the Potency result in the assay with GB4 and with HB3 was “inactive” throughout.
With `CC(C)(C)CC(C)(C)c1ccc(O)cc1`, the Potency entry with CP266, in the assay with CP268, with CP269, with CP286, in the assay with CP291 and in the assay on CP297 was “inactive” in each case. Moreover, the Potency entry in the assay on CP305, in the assay on CP315, with CP325, in the assay on CP329, in the assay on CP335 and in the assay with DFO2036 was “inactive” in each case. Also, the Potency entry in the assay with DIV30 and in the assay with FAB9 was “inactive” in each case.
For the compound `CN1CCN(C(=O)O[C@H]2c3nccnc3C(=O)N2c2ccc(Cl)cn2)CC1`, the Potency entry in the assay on CP266, in the assay with CP268, in the assay on CP269, with CP286, in the assay on CP291 and with CP297 was “inactive” in each case. Further, the Potency result in the assay with CP305, with CP315, with CP325, in the assay with CP329, in the assay on CP335 and in the assay on DFO2036 was “inactive” each time. The Potency result with DIV14, with DIV17, in the assay on DIV30, with Dd2, in the assay on ECU and with FAB9 was “inactive” each time. Moreover, the Potency entry in the assay with GB4 and in the assay with HB3 was “inactive” throughout.
As for `NP(N)(=O)NC(=O)c1ccc(F)cc1`, the Potency entry in the assay on CP266, in the assay on CP268, with CP269, in the assay on CP286, in the assay with CP291 and with CP297 was “inactive” in each case. Besides, the Potency entry in the assay with CP305, with CP315, in the assay on CP325, with CP329, with CP335 and with DFO2036 was “inactive” throughout. Besides, the Potency entry in the assay with DIV14, with DIV17, with DIV30, in the assay with Dd2, in the assay with ECU and with FAB9 was “inactive” throughout. The Potency result in the assay with GB4 and with HB3 was “inactive” each time.
Turning to `O=C1NCN(c2ccccc2)C12CCN(CC1COc3ccccc3O1)CC2` (stereo unspecified), the Potency entry in the assay on CP266, with CP268, in the assay on CP269, with CP286, in the assay on CP291 and with CP297 was “inactive” throughout. The Potency result with CP305, in the assay on CP315, in the assay on CP325, with CP329, with CP335 and with DFO2036 was “inactive” in each case. In addition, the Potency result in the assay on DIV14, with DIV30, in the assay on Dd2, in the assay with ECU, with FAB9 and in the assay with GB4 was “inactive” throughout. The Potency result with HB3 is “inactive”.
Take `CCC(COC(=O)c1cc(OC)c(OC)c(OC)c1)(c1ccccc1)N(C)C` (stereo unspecified): the Potency result in the assay on CP266, in the assay on CP268, with CP269, in the assay with CP286, in the assay with CP291 and with CP297 was “inactive” each time. The Potency entry in the assay with CP305, in the assay on CP315, in the assay with CP325, in the assay with CP329, in the assay on CP335 and with DFO2036 was “inactive” throughout. The Potency entry in the assay with DIV14, in the assay with DIV17, with DIV30, in the assay with Dd2, in the assay with ECU and in the assay with FAB9 was “inactive” in each case. For the same compound, the Potency result with HB3 was “inactive”.
As for `c1ccc(C2CC2)c(OCC2=NCCN2)c1`, the Potency result in the assay on CP266, in the assay on CP268, in the assay with CP269, in the assay on CP286, with CP291 and in the assay on CP297 was “inactive” throughout. The Potency result in the assay with CP305, in the assay with CP315, in the assay with CP325, in the assay on CP329, in the assay on CP335 and in the assay with DFO2036 was “inactive” throughout. In addition, the Potency result in the assay with DIV30, in the assay on ECU, in the assay on FAB9 and in the assay with HB3 was “inactive” each time.
For the compound `O=P1(NCCCl)OCCCN1CCCl` (stereo unspecified), the Potency result with CP266, in the assay on CP268, with CP269, in the assay with CP286, in the assay on CP291 and with CP297 was “inactive” throughout. For the same compound, the Potency result with CP305, in the assay with CP315, in the assay with CP325, with CP329, in the assay on CP335 and in the assay on DFO2036 was “inactive” each time. In addition, the Potency entry with DIV14, in the assay with DIV17, in the assay on DIV30, with Dd2, in the assay on ECU and in the assay on FAB9 was “inactive” in each case. In addition, the Potency entry with GB4 and in the assay with HB3 was “inactive” each time.
In the case of `CCOC(=O)C1(c2ccccc2)CCN(CCC(C#N)(c2ccccc2)c2ccccc2)CC1`, the Potency with CP266 was 6.01 µM (active); in the assay with CP268, 3.79 µM (active); in the assay with CP269 it was 4.26 µM (active); in the assay on CP286 it was 2.82 µM (active); with CP291, 4.26 µM (active); in the assay with CP297 it was 5.36 µM (active). In addition, the Potency is 4.78 µM (active) with CP305; 4.78 µM (active) in the assay with CP315; 4.26 µM (active) with CP325; 3.79 µM (active) in the assay with CP329; 3.38 µM (active) in the assay with CP335; 2.82 µM (active) in the assay with DFO2036. For the same compound, the Potency in the assay with DIV14 is 4.78 µM (active); with DIV17, 6.75 µM (active); in the assay with DIV30, 6.75 µM (active); in the assay with Dd2 it was 8.91 µM (active); with ECU, 3.98 µM (active); with GB4, 3.38 µM (active). The Potency with HB3 is 5.01 µM (active).
For `Cn1c(CCCC(=O)O)nc2cc(N(CCCl)CCCl)ccc21`, the Potency result with CP266, in the assay with CP268, in the assay on CP269, with CP286, in the assay with CP291 and in the assay with CP297 was “inactive” in each case. Further, the Potency entry with CP305, with CP315, in the assay on CP325, in the assay on CP329, in the assay on CP335 and in the assay with DFO2036 was “inactive” throughout. Further, the Potency result in the assay on DIV14, with DIV17, in the assay with DIV30, in the assay with Dd2, with ECU and in the assay on FAB9 was “inactive” each time. Further, the Potency entry with GB4 and in the assay with HB3 was “inactive” each time.
With `CC[C@@H](CO)NC(=O)[C@@H]1C=C2c3cccc4[nH]cc(c34)C[C@H]2N(C)C1`, the Potency result with CP266, in the assay with CP268, in the assay on CP269, in the assay on CP286, with CP291 and in the assay on CP297 was “inactive” each time. For the same compound, the Potency entry in the assay with CP305, in the assay with CP315, in the assay on CP325, in the assay with CP329, in the assay with DFO2036 and in the assay with DIV14 was “inactive” each time. The Potency entry in the assay with DIV17, in the assay on DIV30, with Dd2, with ECU, in the assay with FAB9 and in the assay with GB4 was “inactive” each time. For the same compound, the Potency result in the assay with HB3 was “inactive”.
Regarding `Oc1cccc2cccnc12`, the Potency result in the assay with CP266, in the assay on CP268, in the assay on CP269, with CP286, with CP291 and in the assay with CP297 was “inactive” in each case. For the same compound, the Potency result with CP305, in the assay on CP315, in the assay on CP325, in the assay with CP329, in the assay with CP335 and with DFO2036 was “inactive” throughout. Besides, the Potency result in the assay with DIV14, with DIV17, in the assay with DIV30, with Dd2, in the assay with ECU and in the assay on FAB9 was “inactive” in each case. Moreover, the Potency entry in the assay with GB4 and in the assay with HB3 was “inactive” in each case.
On to `Oc1ccccc1-c1ccccc1`, for which the Potency entry with CP266, in the assay on CP268, in the assay with CP269, in the assay on CP286, in the assay with CP291 and with CP297 was “inactive” in each case. Moreover, the Potency result with CP305, in the assay with CP315, with CP325, with CP329, in the assay on CP335 and with DFO2036 was “inactive” throughout. In addition, the Potency result with DIV14, in the assay with DIV17, in the assay with DIV30, with Dd2, in the assay on ECU and in the assay on FAB9 was “inactive” each time. In addition, the Potency result in the assay on GB4 and with HB3 was “inactive” each time.
For the compound `CC1OC(C)OC(C)O1` (stereo unspecified), the Potency entry with CP266, in the assay with CP268, in the assay with CP269, with CP286, in the assay with CP291 and with CP297 was “inactive” in each case. In addition, the Potency entry in the assay on CP305, in the assay on CP315, with CP325, in the assay with CP329, with CP335 and in the assay with DFO2036 was “inactive” in each case. Further, the Potency entry in the assay with DIV14, in the assay on DIV17, with DIV30, in the assay on Dd2, with ECU and in the assay on FAB9 was “inactive” each time. Besides, the Potency entry with GB4 and in the assay on HB3 was “inactive” in each case.

The record behind these values is PubChem BioAssay (NCATS).
